Measurements: PubChem BioAssay (NCI)
“And” between values parts separate entries of the source, which are not always exact repeats. Equal entries are not always repeated. Compounds without any hit were thinned out: in the full panel of roughly 83,000, 20% have a hit.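 Note: values are percent growth. 100 is the growth of untreated cells, values between 100 and 0 indicate rising inhibition; between -100 and 0 indicates cell death.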 Unmarked numbers belong to inactive results. The source made the active and inactive calls. How the source made its calls: active means growth percent below 10; inactive means the rest.

Tests used:
Test in all cases: NCI-60 one-dose screen, 48 h (100 = growth as untreated, 0 = no growth, -100 = all killed)
Conditions in all cases: 10 µM unless noted
[1] = tested on: HCT-15 colon
[2] = tested on: HT29 colon
[3] = tested on: SNB-75 CNS
[4] = tested on: SNB-19 CNS
[5] = tested on: U251 CNS
[6] = tested on: PC-3 prostate
[7] = tested on: SK-MEL-5 melanoma
[8] = tested on: UACC-62 melanoma
[9] = tested on: LOX IMVI melanoma
[10] = tested on: SK-MEL-28 melanoma

Structure (SMILES)	growth [1]	growth [2]	growth [3]	growth [4]	growth [5]	growth [6]	growth [7]	growth [8]	growth [9]	growth [10]
CCCCCO/N=C\c1c2c(O)c3c(O)c(C)c4c(c3c1O)C(=O)C(C)(O/C=C\C(OC)C(C)C(OC(C)=O)C(C)C(O)C(C)C(O)C(C)/C=C\C=C(\C)C(=O)N2)O4 (stereo not given)	16.1%	2.51% (active)	39.3%	33.5%	16.8%	13.1%	15.3%	24.1%	23.2%	39.5%
Cc1cc(N2CCN(CC(=O)Nc3ccc4c(ccn4Cc4ccccc4)c3)CC2)nc(N2CCCCCC2)n1	28.2%	5.17% (active)	66.6%	57.3%	38.4%	28.2%	49.2%	43.2%	34.9%	63.4%
NNCCc1ccccc1	99.7% and 91.6%	96.5% and 100%	107% and 78.7%	98.5% and 102%	104% and 93.7%	92% and 94.6%	90.7% and 93.7%	89.9%	98.2% and 88%	110% and 95.5%
